In all, about 310,000 compounds went through this assay and about 3,300 (1.1%) were called active.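 How the source made its calls: active means B-score under library mean minus 3 SD, initial fluorescence not abnormally high, positive integrated signal ratio; inactive means the rest.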 The full list was thinned out, with actives kept by preference.

The target of this assay is Short transient receptor potential channel 6 (Mus musculus) (UniProt Q61143). Put plainly: mouse TRPC6 channel inhibitors, primary screen, cell-based, HEK293, membrane potential dye (AID 2553).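 On B-score: B-score derived from integrated fluorescence ratio over the kinetic read; more negative B-score means stronger inhibition of depolarization.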 The conditions noted are these: ACh-evoked depolarization, at 10 µM; active compounds read low.
Chain of Short transient receptor potential channel 6 (Mus musculus) (Q61143 whole entry, looked up): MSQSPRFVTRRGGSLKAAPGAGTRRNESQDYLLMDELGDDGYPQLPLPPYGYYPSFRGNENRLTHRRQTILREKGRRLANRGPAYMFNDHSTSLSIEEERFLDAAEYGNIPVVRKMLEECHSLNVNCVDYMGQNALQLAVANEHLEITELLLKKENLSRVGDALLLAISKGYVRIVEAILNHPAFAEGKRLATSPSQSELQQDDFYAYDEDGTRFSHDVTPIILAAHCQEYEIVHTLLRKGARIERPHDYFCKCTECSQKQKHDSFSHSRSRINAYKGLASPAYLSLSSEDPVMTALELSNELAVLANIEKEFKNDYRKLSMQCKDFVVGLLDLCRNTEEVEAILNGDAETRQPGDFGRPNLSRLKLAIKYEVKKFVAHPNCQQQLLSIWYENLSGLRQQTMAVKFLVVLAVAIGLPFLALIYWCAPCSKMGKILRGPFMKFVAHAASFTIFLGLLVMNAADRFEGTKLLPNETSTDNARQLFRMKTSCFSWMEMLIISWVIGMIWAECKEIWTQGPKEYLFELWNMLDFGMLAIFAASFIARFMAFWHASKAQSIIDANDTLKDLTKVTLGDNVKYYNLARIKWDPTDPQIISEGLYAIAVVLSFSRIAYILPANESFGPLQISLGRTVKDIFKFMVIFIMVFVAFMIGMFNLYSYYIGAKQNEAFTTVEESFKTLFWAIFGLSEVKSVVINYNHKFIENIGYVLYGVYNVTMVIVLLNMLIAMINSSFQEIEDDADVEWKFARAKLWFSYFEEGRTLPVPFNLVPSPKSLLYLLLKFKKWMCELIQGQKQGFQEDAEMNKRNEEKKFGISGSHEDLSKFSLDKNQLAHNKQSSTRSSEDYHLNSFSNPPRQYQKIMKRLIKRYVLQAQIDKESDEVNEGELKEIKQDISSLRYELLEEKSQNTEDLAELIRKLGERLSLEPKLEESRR
On to `c1ccc(CC2CCCCN2)cc1` (stereo not given), for which the B-score result was “inactive”. As for `CN1CCN(c2cc(N3CCNCC3)ccc2[N+](=O)[O-])CC1`, the B-score is -9.48 (active). The entry for `CCOP(=S)(OCC)C(O)CCCCCn1c(=O)c(F)cn(C2CCCO2)c1=O` (stereo not given) is “inactive”; for `Cc1cccc(OP(=O)(Oc2cccc(C)c2)OC(c2ccccc2)C(F)(F)F)c1` (stereo not given) it is “inactive”. In the case of `CCN1CCN(c2ccc([N+](=O)[O-])cc2C#N)CC1`, the B-score entry is “inactive”. The entry for `COCc1cc(OC(=O)N(C)C)nc(-c2ccc(C)c(Cl)c2)n1` is “inactive”; for `COc1c(O)ccc2c1-c1c3c(cc4c1C(C2)N(C)CC4)OCO3` (stereo not given) it is “inactive”. The entry for `CCCCCCN=C(CC)c1c(O)n(CCCC)c(=O)[nH]c1=O` is “inactive”. The entry for `Cc1nc2ccc(N3CCN(C)CC3)cc2nc1C` is “inactive”.

For the compound `CCOP(=O)(OCC)C(NC(=O)c1ccc(C)cc1)C(Cl)(Cl)Cl` (stereo not given), the B-score entry was “inactive”. In the case of `COc1ccccc1NC(=O)N1C[C@@H]2C[C@@H](C1)c1cccc(=O)n1C2` it was “inactive”; in that of `COc1cccc(-c2nc3ccc(N4CCN(C)CC4)cc3[nH]2)c1`, -9.09 (active); in that of `Cc1nc2ccccn2c1P(=S)(N1CCCCC1)N1CCCCC1`, “inactive”. The entry for `c1ccc(C2NCc3ccccc3-n3cccc32)cc1` (stereo not given) is “inactive”; for `CC1=CC(=Cc2sc3ccccc3[n+]2C)C=C(C)O1` it is -5.72 (active). In the case of `CN1CCN(Cc2ccc(OC(F)(F)F)cc2)CC1` it was “inactive”; in that of `CC1=C2C(=O)C3C(CC=C4CC(OC5OC(O)C(O)C(O)C5CO)CCC43C)C2CCC12OC1CC(C)CNC1C2C` (stereo not given), “inactive”.

Consider `CC1=C(C(=O)Nc2ccccc2)S(=O)(=O)CCO1`, for which the B-score result was “inactive”. The entry for `COc1ccc(Br)cc1CNCCc1cccc(Cl)c1` is “inactive”. In the case of `N=c1ccccn1Cc1ccccc1` it was “inactive”; in that of `CCCCCCCCCCCCn1ccc(=N)cc1`, -8.97 (active); in that of `CC(Cc1ccccc1)NC=O` (stereo not given), “inactive”. For the compound `CC(C)(C)[C@]1(O)C[C@@H]2OC(=O)C[C@@]23C(=O)O[C@@H]2OC(=O)[C@H](O)[C@]213`, the B-score entry is “inactive”. Take `CC1(C)Cc2c(C#N)c(N3CCNCC3)nc(-c3ccco3)c2CS1`: the B-score was -5.98 (active). In the case of `C[N+]12CN3CN(CN(C3)C1)C2` it was “inactive”; in that of `NCCc1c[nH]c2ccc(O)cc12`, “inactive”; in that of `CCOc1cccc(=NC2CCCCC2)c2c(C)[nH]c(C)c12`, -8.34 (active). As for `Cc1nn(Cc2ccccc2Cl)c(Cl)c1C(=O)OC(C(=O)NC(N)=O)C(C)C` (stereo not given), the B-score entry was “inactive”. For the compound `N[C@@H](Cc1c[nH]c2ccccc12)c1nnc(SCc2c(F)cccc2Cl)o1`, the B-score result is “inactive”. In the case of `O=c1[nH]c(O)c(C=Nc2cc(F)cc(F)c2)c(=O)[nH]1` it was “inactive”.

These data come from PubChem BioAssay AID2553 (Johns Hopkins Ion Channel Center, 2010).
